tim23-1 inh – tim23-1 yeast growth inhibition; AID 463212; 1.3% of 330,000 active; S. cerevisiae tim23-1 growth, BacTiter-Glo luminescence, 24 h; inhibition, % at 20 µM;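 active = growth inhibition of the mutant yeast at or above 50%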;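 note: temperature-sensitive mutant grown at 25 °C; plate controls were DMSO-treated mutant yeast for no effect and medium wells lacking yeast for full effect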
NALP3 yeast inh – inhibitors of NALP3 inflammasome in yeast | Yeast reconstituted NLRP3/ASC/caspase-1, beta-gal luminescence, 24 h | inhibition, % at 10 µM | 0.39% of 330,000 active;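 active = inhibition of 50% or more; inactive = inhibition below 50%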;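 note: plate controls were induced DMSO wells for no effect and uninduced yeast grown without galactose for full effect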
NALP1 inh – inhibitors of NALP1 inflammasome in yeast; S. cerevisiae NALP1/ASC/caspase-1 growth, X-gal OD620, 72 h; inhibition, % at 10 µM; 0.61% of 280,000 active; in the data active = inhibition mostly above about 24%, no sharp cut-off; inactive = mostly below about 32%
TIM10 inh – TIM10 yeast growth inhibition | inhibition, % at 10 µM | 1.4% of 330,000 active | S. cerevisiae TIM10 strain growth, BacTiter-Glo luminescence, 24 h | AID 463195;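 active = inhibition of 40% or more at the single tested concentration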;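 note: wild-type TIM10 isogenic control strain grown at permissive 25 °C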
tim10-1 inh – growth inhibitors of tim10-1 mutant yeast | S. cerevisiae tim10-1 ts strain growth, BacTiter-Glo, 24 h | inhibition, % at 20 µM | 2.2% of 330,000 active | AID 463190;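 active = inhibition of at least 40%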;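 note: mutant grown at 25 °C; 0% = DMSO wells with yeast and 100% = wells holding no yeast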
tim10-1 conf – tim10-1 yeast growth inhibition, confirmed; S. cerevisiae tim10-1 ts strain growth, BacTiter-Glo, 24 h; inhibition, % at 20 µM; shares compounds with tim10-1 inh; 56% of 7,400 active;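 active = inhibition of yeast growth at or above a set limit in either of two repeat tests at 20 µM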;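 note: tim10-1 mutant grown at permissive 25 °C to find synthetic lethal compounds; 0% = DMSO yeast wells and 100% = medium wells without yeast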
Starred values were filed as active, the others as inactive; · = no result shown. Shown are actives, neighbours in structure and some others; about 4.1% of the full set was active somewhere.

SMILES	tim23-1 inh	NALP3 yeast inh	NALP1 inh	TIM10 inh	tim10-1 inh	tim10-1 conf
COc1ccc(S(=O)(=O)n2nc(OC(=O)c3cccs3)cc2NC(=O)c2cccs2)cc1	8	18	0	-5	45*	30*
COc1cc(OC)c2c3c(c(C4CCCCC4)nc2c1)CCC3	20	17	·	8	52*	30*
CCCCC(=O)NC(=S)Nc1ccc(NC(=O)C(C)C)c(OC)c1	31	-9	19	17	43*	21
CC(=O)/C(=N\Nc1ccccc1Cl)Sc1nnc(-c2ccccc2)n1-c1ccccc1	11	20	14	22	13	·
CCOCCCNC(=O)C(NC(=O)c1ccc(NC(C)=O)cc1)c1ccc(OC)cc1 (stereo unspecified)	7	6	20	9	1	·
Cc1nc(-c2cccnc2)sc1C(=O)Nc1cccc(C(F)(F)F)c1	22	6	2	31	43*	28
COC(=O)c1c(NC(NC(=O)C(C)C)C(Cl)(Cl)Cl)sc2c1CCC2 (stereo unspecified)	25	0	49	24	44*	24
O=c1oc2ccccc2cc1NCc1ccccc1O	38	-8	15	11	41*	7
COC(CN(C(=O)CCl)C(C(=O)NC1CCCCC1)c1ccc(Cl)cc1)OC (stereo unspecified)	38	4	26	34	43*	30
O=C(CNC(=O)C12CC3CC(CC(C3)C1)C2)N/N=C\c1ccccn1	8	-3	-9	-16	19	·
CCOC(=O)C1CCN(C(=S)Nc2ccccc2)CC1	1	12	-16	1	6	·
N#Cc1ccccc1S(=O)(=O)N1CCN(C(=O)C2CCC2)CC1	-2	18	·	-2	97*	4
Cc1ccc(NC(=O)/C(C#N)=C/c2ccccc2C(F)(F)F)cc1	13	5	33	30	34	·
O=S(=O)(c1ccc(C(F)(F)F)cc1)N1CCN(CCc2ccccc2)CC1	32	23	0	17	17	·
CN(C(=O)CSc1nnc(-c2ccc(Cl)cc2)n1CC1CCCO1)C1CCS(=O)(=O)C1 (stereo unspecified)	-1	-14	-6	12	4	·
COc1ccc(S(=O)(=O)N2CCOC23CCN(S(=O)(=O)c2ccc(F)cc2)CC3)cc1	45	24	·	19	47*	31
CCCOc1ccc(CSCCNC(=S)Nc2ccccc2)cc1	41	35	16	32	46*	28
Cc1ccc(/C=N/NC(=O)CSCc2ccc(Cl)cc2)cc1	42	36	7	39	40*	25
N/C(=N\OC(=O)CCC1CCCCC1)c1cccnc1	27	-8	6	17	46*	38*
COC(=O)C1(Cc2cc(-c3cccc(Br)c3)no2)CCN(C(=O)OC(C)(C)C)CC1	32	13	30	31	41*	26
COc1ccc(C2c3c(ncn(Cc4ccco4)c3=N)Oc3ccc4ccccc4c32)cc1 (stereo unspecified)	35	12	27	33	34	·
O=Cc1cn[nH]c1-c1ccccc1	7	8	-15	2	0	·
Cc1ccccc1-c1cc(C(=O)O)n(CC2CC(c3cccnc3)=NO2)n1 (stereo unspecified)	4	10	·	-1	-13	·
O=C(O)c1cc2ccc3cccc4ccc(c1)c2c34	33	17	14	34	43*	23
O=c1c2ccccc2nc(/C=C/c2ccc([N+](=O)[O-])cc2)n1CCCO	5	-4	32	5	6	·
SMILES	tim23-1 inh	NALP3 yeast inh	NALP1 inh	TIM10 inh	tim10-1 inh	tim10-1 conf
CCC(C)c1ccc(NC(=O)CC(C)=O)cc1 (stereo unspecified)	19	6	2	6	42*	24
Cc1nn(-c2ccc(Cl)cc2)c(Cl)c1/C=C(\C#N)C(N)=O	48	13	27	19	26	·
O=C(Nc1ncc2c(n1)CC(c1cccc(Cl)c1)CC2=O)c1ccco1 (stereo unspecified)	31	13	24	4	41*	32*
N#Cc1ccc(C(=O)Nc2cc(C3CC3)nn2-c2ccccc2)cc1	17	11	·	18	23	·
Cc1onc(-c2c(F)cccc2Cl)c1C(=O)Nc1cccc(S(=O)(=O)NC2=NCCC2)c1	1	14	·	6	0	·
CCCn1nc([N+](=O)[O-])c(C(C#N)c2nc3ccccc3o2)c(Cl)c1=O (stereo unspecified)	42	28	-8	30	48*	36*
N/C(=N\OC(=O)c1cccc(Cl)c1)c1ccccn1	47	8	32	33	45*	33*
CC(C)(C)c1ccc(/C=C/C(=O)N2CCN(c3ncccn3)CC2)cc1	34	22	33	29	43*	35*
S=C(NCCCN1CCOCC1)N1CCN(c2nc(-c3ccc(Cl)cc3)cs2)CC1	27	8	3	30	17	·
O=C(Nc1nnc(C2CC2)o1)c1ccc(S(=O)(=O)N2CCc3ccccc3C2)cc1	-18	-4	-23	17	28	·
CCOC(=O)C1CN(S(=O)(=O)c2cccc(C(F)(F)F)c2)c2cc(CC(=O)OC)ccc2O1 (stereo unspecified)	18	10	10	7	47*	25
COc1ccc(S(=O)(=O)N(C)c2ccc(C(=O)NCc3ccccn3)cc2)cc1OC	12	11	11	12	-10	·
O=[N+]([O-])c1cccc(-c2nnc(-c3ccccc3)o2)c1	-9	24	-9	23	17	·
CC[n+]1c(/C=C/c2ccc(OC)c(OC)c2)ccc2ccccc21	5	15	12	2	-12	·
COc1ccccc1N(CC(=O)NCCSCc1ccc(Cl)cc1)S(C)(=O)=O	0	8	16	2	25	·
CC(C)(C)Nc1nc(Cl)nc(NC(C)(C)C)n1	24	-22	-2	14	44*	20
COc1cc(C(=O)N2CCN(Cc3ccccc3C(F)(F)F)CC2)cc(OC)c1OC	27	-2	-3	24	43*	24
C/C1=C\CCC2C(/C=C(\C)CC1)OC(=O)C2CN1CCCCC1 (stereo unspecified)	35	-14	3	30	40*	43*
COc1ccc(/C=N/NC(=O)c2ccoc2C)cc1OC	10	7	18	-13	2	·
CCc1cc2ccc(C)cc2nc1SCC(=O)N1CCN(C(=O)c2ccco2)CC1	38	18	18	5	42*	13
CCOc1ccccc1NC(C)C(=O)Nc1cc(C(F)(F)F)ccc1N1CCOCC1 (stereo unspecified)	45	19	30	33	40*	25
Cc1ccc(OC(=O)c2ccc([N+](=O)[O-])cc2Cl)cn1	22	4	5	13	43*	23
COc1ccc(C(=O)OCC(=O)Nc2cc(C)on2)c(OC)c1OC	7	-1	6	-3	85*	-7
COc1cc2ccccc2cc1C(=O)Nc1ccc(Cc2ccncc2)cc1	37	0	32	33	30	·

Screens (PubChem BioAssay)
